# Measured values published in PubChem BioAssay (NCATS).
# Inconclusive results are not listed. Where a call stands in place of a potency, no number is given. Active and inactive are the calls of the source. Calls follow the shape of the dose curve; as a rule, active = well fitted inhibition curve with a large enough effect; inconclusive = small, poorly fitted or top-dose-only effect; inactive = flat fitted curve, though single readings scatter.
# What was measured:
# Test in all cases: qHTS profiling for inhibitors of Plasmodium falciparum proliferation (AID 504749); also: nearly all actives have a fitted effect of over 60% in size
# Conditions in all cases: P. falciparum in erythrocytes, SYBR Green DNA, 72 h; series mostly up to 28.7 µM
# CP217 = system: CP217
# Summary of the method: (§1)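 SYBR Green fluorescence of parasite DNA, read after lysis and overnight dark incubation, measured growth over 72 h in erythrocyte culture at 0.3% parasitemia and 2.5% hematocrit. Data normalised to DMSO and 0.29 uM artemisinin, with plate-drift correction.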
# CP237 = system: CP237
# Summary of the method: as §1
# CP238 = system: CP238
# Summary of the method: as §1
# CP247 = system: CP247
# Summary of the method: as §1
# CP250 = system: CP250
# Summary of the method: as §1
# CP252 = system: CP252
# Summary of the method: as §1
# CP256 = system: CP256
# Summary of the method: as §1
# CP260 = system: CP260
# Summary of the method: as §1
# CP262 = system: CP262
# Summary of the method: as §1
# CP265 = system: CP265
# Summary of the method: as §1
# CP266 = system: CP266
# Summary of the method: as §1
# CP268 = system: CP268
# Summary of the method: as §1
# CP269 = system: CP269
# Summary of the method: as §1
# CP286 = system: CP286
# Summary of the method: as §1
# CP291 = system: CP291
# Summary of the method: as §1
# CP297 = system: CP297
# Summary of the method: as §1
# CP305 = system: CP305
# Summary of the method: as §1
# CP315 = system: CP315
# Summary of the method: as §1
# CP325 = system: CP325
# Summary of the method: as §1
# CP329 = system: CP329
# Summary of the method: as §1
# Potency is read from the fitted curve at half-maximal effect.
SMILES,Potency (CP217),Potency (CP237),Potency (CP238),Potency (CP247),Potency (CP250),Potency (CP252),Potency (CP256),Potency (CP260),Potency (CP262),Potency (CP265),Potency (CP266),Potency (CP268),Potency (CP269),Potency (CP286),Potency (CP291),Potency (CP297),Potency (CP305),Potency (CP315),Potency (CP325),Potency (CP329)
CCC(C(=O)O)C1CCC(C)C(C(C)C(O)C(C)C(=O)C(CC)C2OC3(C=CC(O)[C@@]4(CC[C@](C)(C5CC[C@@](O)(CC)C(C)O5)O4)O3)C(C)CC2C)O1 (some centres not stated),1.12 µM (active),0.447 µM (active),1.12 µM (active),0.891 µM (active),1.12 µM (active),0.891 µM (active),2 µM (active),0.631 µM (active),0.849 µM (active),1.26 µM (active),1.35 µM (active),1.07 µM (active),0.675 µM (active),0.794 µM (active),0.675 µM (active),0.757 µM (active),0.675 µM (active),0.478 µM (active),0.849 µM (active),0.601 µM (active)
COc1ccc2c(c1OC)C(=O)OC2[C@H]1c2c(cc3c(c2OC)OCO3)CCN1C (some centres not stated),inactive,inactive,inactive,inactive,inactive,inactive,inactive,inactive,inactive,inactive,inactive,inactive,inactive,inactive,inactive,inactive,inactive,inactive,inactive,inactive
Nc1nc2c(c(=O)[nH]1)N(C=O)[C@H](CNc1ccc(C(=O)N[C@@H](CCC(=O)O)C(=O)O)cc1)CN2,inactive,inactive,inactive,inactive,inactive,inactive,inactive,inactive,inactive,inactive,inactive,inactive,inactive,inactive,–,inactive,inactive,inactive,inactive,inactive
CCCCCCCCCCCC(CC1OC(=O)C1CCCCCC)OC(=O)C(CC(C)C)NC=O (configuration not stated),2.24 µM (active),0.794 µM (active),0.708 µM (active),0.398 µM (active),0.447 µM (active),0.794 µM (active),0.708 µM (active),0.794 µM (active),inactive,0.631 µM (active),inactive,–,–,1 µM (active),–,–,–,inactive,–,–
OCC(O)C(O)C(O)CO (configuration not stated),inactive,inactive,inactive,inactive,inactive,inactive,inactive,inactive,inactive,inactive,inactive,inactive,inactive,inactive,inactive,inactive,inactive,inactive,inactive,inactive
COc1ccc([C@@H]2CNC(=O)C2)cc1OC1CCCC1,inactive,inactive,inactive,inactive,inactive,inactive,inactive,inactive,inactive,inactive,inactive,inactive,inactive,inactive,inactive,inactive,inactive,inactive,inactive,inactive
COc1cccc2c1C(=O)c1c(O)c3c(c(O)c1C2=O)C[C@@](O)(C(=O)CO)C[C@@H]3O[C@H]1C[C@H](N)[C@H](OC2CCCCO2)[C@H](C)O1 (some centres not stated),4.47 µM (active),2.24 µM (active),5.01 µM (active),3.55 µM (active),2.51 µM (active),11.2 µM (active),8.91 µM (active),2.24 µM (active),inactive,8.91 µM (active),7.57 µM (active),8.49 µM (active),5.36 µM (active),2 µM (active),6.75 µM (active),6.75 µM (active),6.01 µM (active),16.9 µM (active),7.57 µM (active),6.75 µM (active)
